Measurements reported in the supplement of paper PMC10849652.
Targets with a hit are over-represented here; the source holds about 7,900 in all. About 0.6% of all pairs of compound and target were hits.

What follows are targets tested with CO[C@H]1C[C@@H]2CC[C@@H](C)[C@@](O)(O2)C(=O)C(=O)N2CCCC[C@H]2C(=O)O[C@H]([C@H](C)C[C@@H]2CC[C@H](n3cnnn3)[C@H](OC)C2)CC(=O)[C@H](C)/C=C(\C)[C@@H](O)[C@@H](OC)C(=O)[C@H](C)C[C@H](C)/C=C/C=C/C=C/1C [zotarolimus] (assay: log2 fold change, soluble protein after heating vs DMSO (PISA); higher = thermal stabilisation; K562 cells, 10 uM, 30 min; active = over 0.2 and 3.5 SD of the protein, either way, in both replicates (recomputed)).
Summary of the method: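 K562 cells at 2×10^6 cells/mL were exposed to 10 μM compound for 30 min, then aliquots were heated for 3 min across 48°C-58°C, pooled, and extracted in PBS containing 0.5% NP-40 at 4°C. The supernatant after 21,000xg for 90 min was taken as soluble protein and measured by TMTpro 16plex LC-MS/MS with channel sums equalised. Thermal stability is reported relative to control samples, with values from duplicates. Fold changes are given on a log2 scale.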

Chain of UniProt O75909 (O75909 whole entry, looked up): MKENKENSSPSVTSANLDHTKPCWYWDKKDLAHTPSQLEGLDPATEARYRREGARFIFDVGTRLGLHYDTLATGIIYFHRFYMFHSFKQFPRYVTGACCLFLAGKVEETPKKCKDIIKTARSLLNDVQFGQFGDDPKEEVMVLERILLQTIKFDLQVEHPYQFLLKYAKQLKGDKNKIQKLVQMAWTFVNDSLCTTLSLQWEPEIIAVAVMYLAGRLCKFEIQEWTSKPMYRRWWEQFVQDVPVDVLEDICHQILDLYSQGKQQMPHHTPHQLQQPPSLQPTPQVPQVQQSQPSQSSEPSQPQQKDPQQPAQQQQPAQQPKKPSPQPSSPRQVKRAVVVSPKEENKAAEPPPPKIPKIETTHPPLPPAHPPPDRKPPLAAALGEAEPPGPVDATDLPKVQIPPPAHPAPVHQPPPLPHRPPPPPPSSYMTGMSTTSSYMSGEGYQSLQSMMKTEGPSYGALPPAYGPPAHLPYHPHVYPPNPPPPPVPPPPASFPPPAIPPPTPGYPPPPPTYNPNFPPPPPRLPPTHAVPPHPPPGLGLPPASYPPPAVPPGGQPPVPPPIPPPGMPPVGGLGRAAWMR
Chain of UniProt O75976 (O75976 whole entry, looked up): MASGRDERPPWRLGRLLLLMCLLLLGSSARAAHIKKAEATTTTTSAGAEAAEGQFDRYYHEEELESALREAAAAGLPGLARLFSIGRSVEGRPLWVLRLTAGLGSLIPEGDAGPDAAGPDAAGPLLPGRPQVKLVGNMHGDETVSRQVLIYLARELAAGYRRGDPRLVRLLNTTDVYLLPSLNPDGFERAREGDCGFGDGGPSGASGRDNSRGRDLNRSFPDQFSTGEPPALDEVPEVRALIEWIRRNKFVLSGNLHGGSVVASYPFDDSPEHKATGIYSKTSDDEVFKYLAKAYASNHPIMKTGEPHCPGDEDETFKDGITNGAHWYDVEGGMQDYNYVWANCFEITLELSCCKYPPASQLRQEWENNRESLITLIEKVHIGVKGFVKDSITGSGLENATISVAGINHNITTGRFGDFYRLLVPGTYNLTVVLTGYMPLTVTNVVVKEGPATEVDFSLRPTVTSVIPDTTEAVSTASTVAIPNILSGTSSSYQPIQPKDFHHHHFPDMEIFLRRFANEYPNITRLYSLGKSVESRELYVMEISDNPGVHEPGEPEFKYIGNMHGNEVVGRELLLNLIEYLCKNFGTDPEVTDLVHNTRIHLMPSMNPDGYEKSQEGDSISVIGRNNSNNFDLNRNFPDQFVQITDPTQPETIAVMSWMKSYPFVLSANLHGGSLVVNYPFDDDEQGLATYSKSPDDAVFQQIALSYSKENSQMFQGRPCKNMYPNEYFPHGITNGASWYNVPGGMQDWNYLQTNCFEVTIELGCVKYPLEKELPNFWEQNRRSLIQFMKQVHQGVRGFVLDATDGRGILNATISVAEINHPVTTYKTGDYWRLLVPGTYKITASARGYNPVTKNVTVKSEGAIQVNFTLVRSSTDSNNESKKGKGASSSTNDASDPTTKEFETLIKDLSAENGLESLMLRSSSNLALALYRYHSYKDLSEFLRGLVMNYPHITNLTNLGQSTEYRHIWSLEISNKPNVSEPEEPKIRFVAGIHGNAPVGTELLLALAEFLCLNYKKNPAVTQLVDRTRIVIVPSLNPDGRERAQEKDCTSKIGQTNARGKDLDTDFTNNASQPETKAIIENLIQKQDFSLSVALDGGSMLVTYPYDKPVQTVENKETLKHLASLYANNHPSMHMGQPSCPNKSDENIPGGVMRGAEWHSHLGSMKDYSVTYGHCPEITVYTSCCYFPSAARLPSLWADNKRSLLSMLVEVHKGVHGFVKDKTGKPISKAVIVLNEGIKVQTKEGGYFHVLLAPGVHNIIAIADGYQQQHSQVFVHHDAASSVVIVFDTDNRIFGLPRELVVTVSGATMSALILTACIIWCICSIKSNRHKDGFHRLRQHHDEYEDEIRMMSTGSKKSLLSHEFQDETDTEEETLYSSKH
Chain of UniProt O75794 (O75794 whole entry, looked up): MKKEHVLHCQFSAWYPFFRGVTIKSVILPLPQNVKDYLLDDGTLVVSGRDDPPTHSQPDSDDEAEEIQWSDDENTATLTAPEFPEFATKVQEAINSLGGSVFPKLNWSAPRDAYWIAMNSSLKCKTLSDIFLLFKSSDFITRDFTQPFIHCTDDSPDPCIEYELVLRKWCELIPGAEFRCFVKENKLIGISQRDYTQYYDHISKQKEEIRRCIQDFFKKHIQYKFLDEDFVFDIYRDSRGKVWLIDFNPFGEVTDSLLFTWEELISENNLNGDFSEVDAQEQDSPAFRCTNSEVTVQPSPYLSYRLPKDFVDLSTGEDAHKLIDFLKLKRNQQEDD
Chain of UniProt Q96JB5 (Q96JB5 whole entry, looked up): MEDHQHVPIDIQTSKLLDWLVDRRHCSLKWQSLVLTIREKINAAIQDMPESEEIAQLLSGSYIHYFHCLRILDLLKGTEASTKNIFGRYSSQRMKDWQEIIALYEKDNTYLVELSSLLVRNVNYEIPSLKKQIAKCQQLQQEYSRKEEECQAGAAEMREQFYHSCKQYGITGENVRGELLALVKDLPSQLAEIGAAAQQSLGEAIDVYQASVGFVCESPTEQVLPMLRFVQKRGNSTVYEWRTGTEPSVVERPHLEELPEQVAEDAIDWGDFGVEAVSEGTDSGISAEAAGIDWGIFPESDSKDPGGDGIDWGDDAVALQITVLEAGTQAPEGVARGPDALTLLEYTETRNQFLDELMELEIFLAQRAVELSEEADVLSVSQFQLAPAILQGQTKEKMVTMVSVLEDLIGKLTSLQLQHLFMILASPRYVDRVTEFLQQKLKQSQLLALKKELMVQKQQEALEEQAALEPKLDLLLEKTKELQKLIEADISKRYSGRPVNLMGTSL
Chain of UniProt Q9NXV6 (Q9NXV6 whole entry, looked up): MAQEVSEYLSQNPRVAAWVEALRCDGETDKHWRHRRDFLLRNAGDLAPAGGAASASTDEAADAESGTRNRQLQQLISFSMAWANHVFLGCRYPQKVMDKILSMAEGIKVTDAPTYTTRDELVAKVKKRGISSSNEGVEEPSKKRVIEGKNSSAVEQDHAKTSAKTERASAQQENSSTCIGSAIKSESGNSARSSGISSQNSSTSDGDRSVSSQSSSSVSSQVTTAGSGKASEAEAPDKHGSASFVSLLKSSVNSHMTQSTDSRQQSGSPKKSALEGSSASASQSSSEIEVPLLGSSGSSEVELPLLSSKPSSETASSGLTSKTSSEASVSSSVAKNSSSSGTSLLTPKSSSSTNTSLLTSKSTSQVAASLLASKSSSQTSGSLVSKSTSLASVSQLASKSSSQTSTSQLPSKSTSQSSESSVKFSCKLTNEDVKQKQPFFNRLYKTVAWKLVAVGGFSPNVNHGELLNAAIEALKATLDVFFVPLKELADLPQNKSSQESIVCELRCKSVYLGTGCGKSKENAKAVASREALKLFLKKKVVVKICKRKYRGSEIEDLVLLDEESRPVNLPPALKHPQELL
Chain of UniProt Q96SZ6 (Q96SZ6 whole entry, looked up): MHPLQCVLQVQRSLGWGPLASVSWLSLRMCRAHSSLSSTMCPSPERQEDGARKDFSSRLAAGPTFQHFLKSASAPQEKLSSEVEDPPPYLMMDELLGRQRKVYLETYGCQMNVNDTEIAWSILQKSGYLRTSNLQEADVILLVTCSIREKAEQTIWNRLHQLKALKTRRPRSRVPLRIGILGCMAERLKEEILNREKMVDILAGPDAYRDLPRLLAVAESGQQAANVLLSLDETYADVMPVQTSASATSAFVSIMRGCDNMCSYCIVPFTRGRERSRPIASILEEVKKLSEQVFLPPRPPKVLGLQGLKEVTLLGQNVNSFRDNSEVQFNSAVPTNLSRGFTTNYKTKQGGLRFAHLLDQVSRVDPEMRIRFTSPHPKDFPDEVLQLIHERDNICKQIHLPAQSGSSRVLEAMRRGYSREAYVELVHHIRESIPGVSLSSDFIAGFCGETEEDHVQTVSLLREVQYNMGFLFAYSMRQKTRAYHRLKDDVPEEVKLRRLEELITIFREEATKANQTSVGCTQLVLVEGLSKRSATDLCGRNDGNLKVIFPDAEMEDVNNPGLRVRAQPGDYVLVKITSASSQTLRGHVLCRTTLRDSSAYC
Chain of UniProt Q86X83 (Q86X83 whole entry, looked up): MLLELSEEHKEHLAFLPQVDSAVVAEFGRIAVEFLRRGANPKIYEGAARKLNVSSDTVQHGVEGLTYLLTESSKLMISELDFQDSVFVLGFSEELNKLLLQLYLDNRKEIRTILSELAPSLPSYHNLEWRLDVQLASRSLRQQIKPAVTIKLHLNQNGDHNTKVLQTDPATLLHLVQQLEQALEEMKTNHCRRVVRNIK
Chain of UniProt O75208 (O75208 whole entry, looked up): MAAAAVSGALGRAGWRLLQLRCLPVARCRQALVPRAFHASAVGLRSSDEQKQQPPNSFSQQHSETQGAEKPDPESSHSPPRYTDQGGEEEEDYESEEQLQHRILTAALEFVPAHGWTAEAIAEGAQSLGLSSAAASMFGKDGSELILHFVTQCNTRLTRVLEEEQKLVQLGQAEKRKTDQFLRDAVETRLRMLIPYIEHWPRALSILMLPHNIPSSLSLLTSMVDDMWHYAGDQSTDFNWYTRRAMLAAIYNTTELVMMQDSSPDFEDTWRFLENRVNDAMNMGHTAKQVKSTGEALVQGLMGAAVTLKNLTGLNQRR
Chain of UniProt Q8N1A6 (Q8N1A6 whole entry, looked up): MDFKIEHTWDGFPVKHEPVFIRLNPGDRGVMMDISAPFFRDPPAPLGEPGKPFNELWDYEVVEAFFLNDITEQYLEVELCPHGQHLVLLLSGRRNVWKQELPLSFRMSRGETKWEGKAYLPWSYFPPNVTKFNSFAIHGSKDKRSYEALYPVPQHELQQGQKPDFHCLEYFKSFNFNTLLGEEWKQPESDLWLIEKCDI
Chain of UniProt Q96MX0 (Q96MX0 whole entry, looked up): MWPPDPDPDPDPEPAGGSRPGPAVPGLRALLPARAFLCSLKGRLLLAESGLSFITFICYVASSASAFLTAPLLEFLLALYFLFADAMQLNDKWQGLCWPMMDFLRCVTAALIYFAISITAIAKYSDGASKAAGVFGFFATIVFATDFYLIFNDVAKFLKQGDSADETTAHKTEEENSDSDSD
Chain of UniProt P61024 (P61024 whole entry, looked up): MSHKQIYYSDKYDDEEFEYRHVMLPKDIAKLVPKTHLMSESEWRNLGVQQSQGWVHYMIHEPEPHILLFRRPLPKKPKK

log2 fold change, inactive:
CSNK1D (UniProt P48730) -0.019
C9orf72 (UniProt Q96LT7) -0.115
CKS1B (UniProt P61024) 0.013
CDC123 (UniProt O75794) -0.016
CASP2 (UniProt P42575) 0.047
C4orf33 (UniProt Q8N1A6) -0.009
CCNK isoform 4 (UniProt O75909) 0.163
CDK12 (UniProt Q9NYV4) -0.072
COX5B (UniProt P10606) 0.094
CELF2 isoform 3 (UniProt O95319) -0.035
CDK5 (UniProt Q00535) -0.003
CDK6 (UniProt Q00534) 0.021
CMTM3 (UniProt Q96MX0) -0.075
COQ9 (UniProt O75208) -0.017
CHEK1 (UniProt O14757) -0.029
CBS (UniProt P35520) 0.044
CPT1A (UniProt P50416) 0.118
CDK5RAP1 (UniProt Q96SZ6) 0.066
CES2 isoform 4 (UniProt O00748) 0.078
COX6B1 (UniProt P14854) 0.012
CTBS (UniProt Q01459) 0.002
CNOT1 (UniProt A5YKK6) 0.02
CETN2 (UniProt P41208) -0.067
COMMD2 (UniProt Q86X83) 0.124
CCZ1 (UniProt P86791) 0.044
CA1 (UniProt P00915) -0.006
CDK13 (UniProt Q14004) 0.029
CPD (UniProt O75976) -0.045
CDKN2AIP (UniProt Q9NXV6) -0.029
CD151 (UniProt P48509) -0.048
CDK5RAP3 isoform 4 (UniProt Q96JB5) 0.026
CD53 (UniProt P19397) -0.022
CD55 isoform 7 (UniProt P08174) 0.001
C9orf64 (UniProt Q5T6V5) 0.038
CNOT2 (UniProt Q9NZN8) 0.014
CCDC59 (UniProt Q9P031) -0.008
